Shown are actives, neighbours in structure and some others; about 14% of the full set was active somewhere.
HCMV antiviral – blocks human cytomegalovirus replication. HFF cells, HCMV-luciferase reporter, 72 h; hits give low values. activity change, negative = inhibition, % at 57.5 µM. 4.5% of 410,000 active. AID 1259415; in the data active = activity change below about -60%; inconclusive = no clear call, values can overlap the other calls; inactive = above about -39%
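HFF cells seeded 16 h at 37C, treated with compounds, infected with luciferase-reporter HCMV at MOI 1 PFU/cell; luciferase read at 72 h post infection, normalized to buffer-only and Salinomycin controls.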
Pf growth 96h – P. falciparum growth inhibition at 96 hour, primary screen for plastid delayed-death inhibitors; Potency, µM (titrated, usually from 28.7 µM), for the others: top-dose activity change, negative = inhibition, most hits filed as inhibitors; P. falciparum luciferase reporter growth, 96 h; 6.9% of 320,000 active; note: potency is the fitted concentration of half-maximal effect
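96 h incubation, 37 C, 5% CO2, of luciferase-reporter P. falciparum-infected RBCs (2% hematocrit, 0.05% parasitemia final) with test compounds; endpoint luminescence.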
Lassa entry inh – inhibitors of Lassa virus binding or cell entry; Potency, µM (titrated, usually from 37.9 µM), without a hit: at the top dose activity change, negative = inhibition, most hits filed as inhibitors; AID 540256; 1.2% of 300,000 active; Lassa virus pseudotype entry inhibition, cell reporter; calls by dose curve; tested in HEK293 cells; note: potency is the fitted concentration of half-maximal effect; nearly all actives have a fitted effect of over 50% in size
Pf growth 48h – inhibits P. falciparum growth in the first generation, 48 h; P. falciparum luciferase growth in erythrocytes, 48 h; Potency, µM (highest dose often 28.7 µM), for inactives: top-dose activity change, negative = inhibition, actives largely listed as inhibitors; 5.9% of 310,000 active; AID 504832; note: potency is the fitted concentration of half-maximal effect
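First compound was added to culture medium, then infected red cells at 0.1% parasitemia and 2% hematocrit (final). After incubation at 37 C under 5% CO2, luciferase detection reagent was dispensed and light output recorded.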
HCV inh – inhibitors of hepatitis C virus infection. Huh7.5.1 HCVcc-Cre infection, luciferase reporter, 44 h. AID 651820. Potency, µM (series often up to 41.8 µM), without a hit: top-dose activity change, negative = inhibition, actives largely listed as inhibitors. 3.4% of 340,000 active; note: potency is the fitted concentration of half-maximal effect
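HCVcc-Cre virus at an moi near 0.5 was added right after compound to cells cultured 4 h from seeding (1,000 cells/well). Luciferase activity was determined 44 h later, 15 min after substrate addition at RT.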
Marburg entry inh – Marburg virus entry inhibition. Marburg virus pseudotyped entry inhibition, cell reporter. Potency, µM (highest dose often 37.8 µM), without a hit: at the top dose activity change, negative = inhibition, usual class: inhibitors. 1.8% of 300,000 active. AID 540276; calls by dose curve; tested in HEK293 cells; note: potency is the fitted concentration of half-maximal effect
* = called active by the depositor; ? = inconclusive; . = no result shown; [ ] = another dose, or the depositor's remark. Unless noted, calls come from the whole dose curve; as a rule, active = well fitted inhibition curve with a large enough effect; inconclusive = small, poorly fitted or top-dose-only effect, or another doubt; inactive = no such curve, though single readings can be large or run the other way. % is set by controls: 0 for no effect and ±100 for the full control effect.

SMILES | HCMV antiviral | Pf growth 96h | Lassa entry inh | Pf growth 48h | HCV inh | Marburg entry inh
COc1ccc(Br)cc1CN(C)CC(=O)NCc1ccc(F)cc1 | -29.6 | -10.4% | -18.2% | -3.9% | -25.0% | -2.2%
COc1ccc(NC(=O)CCCN2C(=O)C3CC=CCC3C2=O)cc1 (stereo not drawn) | -19.1 | 10.4µM* | -23.2% | 12.6% | . | ?
Cc1ccc(NC(=O)c2cc(S(=O)(=O)NCCC3=CCCCC3)ccc2F)cc1 | -83.6* | ? | ? | ? | ? | ?
COc1cc(C2Nc3ccccc3-c3nnc(SCc4ccc(C)cc4)nc3O2)cc(OC)c1O (stereo not drawn) | -6.8 | . | -6.3%[46.1 µM] | . | . | ?
Cc1nonc1NC(=O)OCCN1CCOC1=O | -5.5 | 6.57µM* | 13.3% | ? | 7.2% | 9.5%
COc1ccc(CNC(=O)c2cccn2-c2nnc(N3CCCCC3)s2)c(OC)c1 | 0.0 | . | 1.6%[46.1 µM] | . | . | .
Cc1cc(C)cc(C(=O)N2CC(=O)Nc3ccc(Br)cc3C2c2ccccc2)c1 (stereo not drawn) | -8.7 | . | ? | . | . | .
Cc1cccc2c1-c1sc(C(=O)Nc3cccnc3)cc1CO2 | ? | -5.3% | . | ? | 22.4µM* | .
CCOC(=O)C1(Cc2cccc(OC)c2)CCN(Cc2ccccc2OC)CC1 | -61.9* | 20.3% | -26.0% | 11.1% | ? | ?
COc1ccc(-c2ccnc3c2c(=O)n(C)c(=O)n3C)cc1OC | -5.9 | . | 12.7%[46.1 µM] | . | . | 2.8%[46.1 µM]
COc1ccc(CCNC(=O)CCn2c(=O)c3ccccc3n(Cc3cc(C)ccc3C)c2=O)cc1OC | 3.0 | . | 9.9%[46.1 µM] | . | . | -16.9%[46.1 µM]
CC(=O)c1cccc(NC(=O)c2cc3c(s2)-c2c(C)cccc2OC3)c1 | ? | . | . | . | . | 7.4%[46.1 µM]
CCC(c1nnnn1CCc1ccccc1)N1CCN(C(=O)c2ccco2)CC1 (stereo not drawn) | -15.7 | 9.28µM* | 0.0% | -4.2% | 9.8% | -2.0%
O=C(CSc1nc(=O)n(CCCN2CCOCC2)c2c1CCCC2)Nc1ccc(Cl)cc1 | -33.7 | ? | 5.1% | 13.1µM* | ? | -17.3%
CCOc1ccc(N/C=C/C(=O)c2ccccc2)c([N+](=O)[O-])c1 | 1.0 | ? | 1.12µM* | -49.2% | -27.8% | ?
Cc1cc(C)c(NC(=O)/C(=C/c2ccccc2)c2ccccc2)c(C)c1 | -28.6 | 14.2% | ? | 4.15µM* | 5.2% | ?
CCc1ccc(C(=O)Nc2nc3ccccc3[nH]2)cc1 | -100.7* | -29.5% | ? | -59.7% | ? | ?
S=C1NC2=C(CCCC2)C2(CCCCC2)N1 | -37.1 | -19.1% | 3.3% | ? | -6.5% | 9.6%
O=C(c1cccs1)N1CCN(S(=O)(=O)c2cccc(Cl)c2Cl)CC1 | -37.9 | -9.9% | ? | ? | 2.3% | -14.8%
CC(C)Cn1cc(C(=O)NC2CCN(Cc3ccccc3)CC2)c2c3ccccc3n(C)c2c1=O | -6.7 | ? | . | 2.62µM* | . | .
C#C[C@H](N)CCC(=O)O | . | . | . | . | . | -0.3%
N#Cc1ccc(C(=O)Nc2ccc3ccccc3c2)cc1 | 12.9 | 171.5% | 3.98µM* | 216.1% | -21.9% | ?
CC(C)N1C(=S)N=C2C=C(C(F)(F)F)C=CC21 (stereo not drawn) | . | . | . | . | . | -17.8%[46.1 µM]
CCOc1ccccc1NC(=O)C(Sc1ccccc1)c1ccccc1 (stereo not drawn) | -33.2 | ? | 12.6µM* | ? | -16.0% | ?
CC(C)c1ccc(C(=O)NC2=NCCS2)cc1 | 67.8 | 16.0% | 16.4µM* | 221.7% | 11.1% | 7.31µM*
SMILES | HCMV antiviral | Pf growth 96h | Lassa entry inh | Pf growth 48h | HCV inh | Marburg entry inh
Cc1ccc(C)c(NS(=O)(=O)c2cc(C(=O)NCc3ccncc3)ccc2C)c1 | -68.7* | 0.9% | -6.2% | 17.4% | ? | ?
CC(=O)c1ccc(N2CCN(S(=O)(=O)c3cc(-c4noc(C)n4)ccc3C)CC2)cc1 | 5.2 | . | 8.1%[46.1 µM] | . | . | .
Cc1ccc(NC(=O)c2ccc(NCCCN3CCOCC3)c([N+](=O)[O-])c2)cc1Cl | ? | 78.6% | ? | 2.33µM* | 11.2µM* | ?
CCC(Oc1ccccc1)C(=O)Nc1ccccc1C(=O)N1CCCCC1 (stereo not drawn) | -8.2 | ? | ? | 4.6% | . | 11.2µM*
CCOc1cc(CNCCSc2nnnn2C)cc(Br)c1OCc1ccccc1F | -39.0 | 8.28µM* | -20.6% | ? | ? | ?
Cc1ccc(S(=O)(=O)CCOC(=O)CNC(=O)OCc2ccccc2)cc1 | -16.2 | . | . | . | . | .
CCCCc1nc2ccccc2c(N)c1CCC (tested in a mixture with another compound) | -67.8* | ? | ? | 9.28µM* | -54.8% | 17.8µM*
CC(C)(C)NC(=O)C(c1ccncc1)N(Cc1cccs1)C(=O)Cn1nnc(-c2cccs2)n1 (stereo not drawn) | -1.6 | ? | -16.8% | 2.94µM* | ? | 7.2%
COc1ccc(C)cc1NC(=O)COC(=O)c1c(C)nn(-c2ccccc2)c1C | -32.1 | -27.0% | . | ? | 12.6µM* | .
CCOc1ccc(N2C(=O)CC(SC(=NC)Nc3ccc4c(c3)OCO4)C2=O)cc1 (stereo not drawn) | -13.6 | 15.6% | 13.5% | . | 21.8% | ?
Oc1cccc2ccc(/C=C/c3ccccc3Cl)nc12 | -29.5 | -17.1% | . | 0.0% | 7.94µM* | .
COc1cccc(-c2nnc3n2N=C(C(C)(C)C)CS3)c1 | -98.5* | 13.1µM* | -12.7% | ? | 11.2µM* | -11.7%
CC1CCN(S(=O)(=O)c2ccc3c(c2)N(CC(=O)NCCCN2CCCC(C)C2)C(=O)CS3)CC1 (stereo not drawn) | 0.0 | -4.2% | 6.5%[46.1 µM] | ? | 7.6% | .
CN1CCCCC1CCN1c2ccccc2Sc2ccc(S(C)=O)cc21 (stereo not drawn) | ? | 1.51µM* | . | ? | ? | .
O=C(COc1ccc(S(=O)(=O)NC2CCCCC2)cc1Cl)NCc1ccc2c(c1)OCO2 | -12.3 | . | -7.1% | -8.2% | ? | ?
COc1ccc(CNC(=O)CN2C(=O)COc3ccc(S(=O)(=O)N4CCC(C)CC4)cc32)cc1 | ? | 13.1µM* | 12.8%[46.1 µM] | -14.2% | -2.9% | .
Cn1c(=O)n(C)c2cc(N3CCOCC3)c(NS(=O)(=O)c3ccc(Cl)cc3)cc21 | 23.4 | . | -18.0%[46.1 µM] | . | . | 3.9%[46.1 µM]
COc1ccc(-c2csc(C(O)c3ccc(F)c(F)c3)n2)cc1 (stereo not drawn) | -8.4 | . | . | . | . | .
CCOC(CNCc1cc(C)c2[nH]c3ccccc3c2c1C)OCC | ? | . | ? | . | 1.78µM* | ?
CCOc1ccc(NC(=O)c2oc3ccccc3c2NC(=O)C(C)Oc2ccccc2)cc1 (stereo not drawn) | 24.4 | . | -4.5%[46.1 µM] | . | . | ?
O=C(Nc1nccs1)c1cc2c(s1)-c1ccccc1OC2 | ? | -3.7% | . | . | ? | .
